# Experimental data taken from PubChem BioAssay (NCATS).
# A number with no mark means an inactive call. Results filed as inconclusive are left out. Where a call stands in place of a potency, no number is given. Active and inactive are the calls of the source. Unless noted, calls come from the whole dose curve; as a rule, active = well fitted curve in the direction sought with a large enough effect; inconclusive = small, poorly fitted or top-dose-only effect, or another doubt; inactive = no such curve, though single readings can be large; an effect the other way counts as inactive or inconclusive. Bridge positions count the residues as written; N and C are the ends. Square brackets hold non-standard residues; d marks the D form. Peptide text beside a SMILES is read from it. * marks the point of attachment. Octanoyl(6-Me) = CCC(C)CCCCC(=O)*; Dab = NCC[CH](N)C(=O)O
# Columns and labels:
# [1] = biological target: Cytochrome P450 3A4 (Homo sapiens) (UniProt P08684); assay: qHTS Assay for Inhibitors and Substrates of Cytochrome P450 3A4 (AID 884); note: nearly all actives have a fitted effect of over 50% in size
# Sequence of Cytochrome P450 3A4 (Homo sapiens) (P08684 whole entry, looked up): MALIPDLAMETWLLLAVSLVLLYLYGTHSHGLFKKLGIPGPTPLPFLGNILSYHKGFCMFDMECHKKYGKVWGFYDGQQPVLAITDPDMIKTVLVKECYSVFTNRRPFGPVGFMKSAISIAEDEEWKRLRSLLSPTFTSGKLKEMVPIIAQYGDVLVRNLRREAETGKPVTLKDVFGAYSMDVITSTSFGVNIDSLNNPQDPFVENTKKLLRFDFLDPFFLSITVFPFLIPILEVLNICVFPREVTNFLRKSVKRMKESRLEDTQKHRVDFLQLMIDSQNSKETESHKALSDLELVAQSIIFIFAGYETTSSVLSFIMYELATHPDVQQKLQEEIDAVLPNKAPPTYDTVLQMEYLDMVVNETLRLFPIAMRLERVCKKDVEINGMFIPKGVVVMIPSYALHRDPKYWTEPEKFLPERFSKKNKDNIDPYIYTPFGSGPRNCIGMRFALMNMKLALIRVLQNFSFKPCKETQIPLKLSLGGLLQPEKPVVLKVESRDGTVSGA
# Method in brief: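 20 nM human CYP3A4 with 25 uM Luciferin-PPXE (at KM) in 200 mM KPO4, preincubated 10 min with compound; NADPH regeneration started a 60 min RT reaction. Luciferin detected by luminescence, normalized to 57 uM ketoconazole as full inhibition.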
# [2] = Confirmation and Secondary Assay for Modulators of Hemoglobin Beta Chain Splicing at IVS2 654 locus (AID 910);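 note: HeLa cells stably carrying EGFP split by mutant beta-globin IVS2-654 intron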
# Method in brief: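 Readout: per-well total peak green fluorescence (488 nm ex, 500–520 nm em) from objects 5–250 µm, reflecting correct splicing of an EGFP-654 reporter. Compounds were applied for 2 days at 37 °C to overnight-plated HeLa EGFP-654 cells; controls were DMSO and 500 nM IVS2-654 PNA.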
# [3] = Confirmation and Secondary Assay for Modulators of Hemoglobin Beta Chain Splicing at IVS2 705 locus (AID 930);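 note: HeLa cells stably expressing the EGFP-705 splicing reporter; GFP fluorescence per well restored by corrected splicing of the IVS2-705 intron in EGFP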
# Method in brief: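 HeLa cells stably carrying EGFP interrupted by mutant beta-globin intron 2 (IVS2-705) treated 2 days at 37C with compound; 500 nM antisense PNA as control. Correct splicing read as total peak GFP intensity per well by laser-scanning cytometry.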
# [4] = biological target: Ubiquitin carboxyl-terminal hydrolase 1 (Homo sapiens) (UniProt O94782); assay: Inhibitors of USP1/UAF1: Pilot qHTS (AID 504865); note: potency is the fitted concentration of half-maximal effect; nearly all actives have a fitted effect of over 35% in size
# Sequence of Ubiquitin carboxyl-terminal hydrolase 1 (Homo sapiens) (O94782 whole entry, looked up): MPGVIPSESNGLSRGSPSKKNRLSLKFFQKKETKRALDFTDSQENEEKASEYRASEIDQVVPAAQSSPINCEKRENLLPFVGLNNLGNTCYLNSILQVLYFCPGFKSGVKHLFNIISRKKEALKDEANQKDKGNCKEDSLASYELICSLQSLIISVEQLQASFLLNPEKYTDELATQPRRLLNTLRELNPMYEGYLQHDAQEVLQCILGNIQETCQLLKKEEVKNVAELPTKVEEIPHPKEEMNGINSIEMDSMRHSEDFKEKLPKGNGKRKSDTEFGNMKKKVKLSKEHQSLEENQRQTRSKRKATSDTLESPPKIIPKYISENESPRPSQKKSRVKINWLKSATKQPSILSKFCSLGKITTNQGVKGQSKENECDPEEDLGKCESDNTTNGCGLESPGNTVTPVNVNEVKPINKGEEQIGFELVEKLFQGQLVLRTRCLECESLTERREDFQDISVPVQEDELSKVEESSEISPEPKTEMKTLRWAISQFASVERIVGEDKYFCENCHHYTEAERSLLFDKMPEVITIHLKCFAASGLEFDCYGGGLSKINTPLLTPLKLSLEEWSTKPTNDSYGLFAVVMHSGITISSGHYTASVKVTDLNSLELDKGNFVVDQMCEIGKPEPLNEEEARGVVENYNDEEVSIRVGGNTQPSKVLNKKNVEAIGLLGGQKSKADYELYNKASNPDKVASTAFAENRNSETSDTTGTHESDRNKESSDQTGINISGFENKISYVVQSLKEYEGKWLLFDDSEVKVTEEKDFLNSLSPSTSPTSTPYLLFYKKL
# Method in brief: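 In 50mM HEPES pH 7.8 containing 0.5mM EDTA, 1mM TCEP, 0.1 mg/ml BSA and 0.01% Tween-20, 1nM USP1/UAF1 is exposed to compound for 15 min, then Ub-Rho (150nM final) is added and fluorescence is read over time.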
# [5] = biological target: Luciferin 4-monooxygenase (Photinus pyralis) (UniProt P08659); assay: Biochemical firefly luciferase enzyme assay for NPC (AID 624030);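 note: purified P. pyralis luciferase at 10 nM with luciferin and ATP substrate; nearly all actives have a fitted effect of over 70% in size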
# Sequence of Luciferin 4-monooxygenase (Photinus pyralis) (P08659 whole entry, looked up): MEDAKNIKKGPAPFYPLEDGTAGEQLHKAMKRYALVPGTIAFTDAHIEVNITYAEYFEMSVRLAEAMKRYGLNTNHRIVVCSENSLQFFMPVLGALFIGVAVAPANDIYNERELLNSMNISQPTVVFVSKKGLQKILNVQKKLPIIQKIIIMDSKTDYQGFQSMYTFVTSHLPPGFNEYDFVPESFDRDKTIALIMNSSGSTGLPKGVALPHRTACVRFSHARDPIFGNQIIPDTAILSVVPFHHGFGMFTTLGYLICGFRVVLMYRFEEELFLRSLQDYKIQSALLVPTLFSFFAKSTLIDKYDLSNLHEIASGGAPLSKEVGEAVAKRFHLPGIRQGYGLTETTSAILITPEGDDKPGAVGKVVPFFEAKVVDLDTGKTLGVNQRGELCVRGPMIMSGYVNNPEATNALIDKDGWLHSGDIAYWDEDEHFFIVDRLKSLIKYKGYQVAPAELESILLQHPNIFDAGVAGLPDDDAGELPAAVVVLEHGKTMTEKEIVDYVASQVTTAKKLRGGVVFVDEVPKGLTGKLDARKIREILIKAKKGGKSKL
# Method in brief: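 Direct inhibition of firefly luciferase enzyme (10 nM final, 50 mM Tris Acetate) assessed by luminescence within 5 minutes. Percent activity scaled between DMSO and PTC124 positive control, with concentration-effect curves classified by fit quality and response.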
# [6] = S16 Schwann cell PMP22 intronic element firefly luciferase assay (AID 624032); note: nearly all actives have a fitted effect of over 30% in size
# Method in brief: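 Luciferase reporter of PMP22 intronic-element expression in stably transfected S16 rat Schwann cells, read by ONE-Glo luminescence after 24 h compound exposure at 37 C. Activity scaled between DMSO (0%) and positive-control PTC124; concentration-effect curves quality-classified.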
# [7] = S16 Schwann cell PMP22 intronic element beta-lactamase assay (AID 624044; calls by dose curve; note: nearly all actives have a fitted effect of over 15% in size)
# Method in brief: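 Rat S16 Schwann cells with beta-Lac driven by a PMP22 intronic element, compound-treated 24 h at 37 °C. LiveBLAzer FRET B/G read: 460 nm normalized to potassium clavulanate vs DMSO; 535 nm FRET as viability; concentration-effect curves classified.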
# [8] = biological target: Glutathione peroxidase 1 (Homo sapiens) (UniProt P07203); assay: Primary qHTS Assay for Inhibitors of Recombinant Selenoprotein Glutathione Peroxidase 1 (GPX1) (AID 1845191); note: nearly all actives have a fitted effect of over 65% in size
# Sequence of Glutathione peroxidase 1 (Homo sapiens) (P07203 whole entry, looked up): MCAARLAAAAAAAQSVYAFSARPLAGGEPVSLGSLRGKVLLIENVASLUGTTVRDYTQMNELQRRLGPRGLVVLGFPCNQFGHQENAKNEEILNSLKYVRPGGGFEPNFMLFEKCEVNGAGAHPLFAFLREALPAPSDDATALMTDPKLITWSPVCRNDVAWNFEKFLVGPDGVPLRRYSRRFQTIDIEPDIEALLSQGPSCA
# Method in brief: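 10 nM GPX1 + cpd, 30 min RT; start w/ 1 mM GSH, 0.5 mM cumene hydroperoxide, 0.5 mM NADPH, 100 nM GR, 0.01% BSA; buffer 50 mM Tris-HCl pH 7.5, 2 mM EDTA, 150 mM NaCl; Fl 340/450, 0 & 15 min.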
# [9] = biological target: Phospholipid hydroperoxide glutathione peroxidase GPX4 (Homo sapiens) (UniProt P36969); assay: Primary qHTS Assay for Inhibitors of Recombinant Selenoprotein Glutathione Peroxidase 4 (GPX4) (AID 1845192); note: nearly all actives have a fitted effect of over 65% in size
# Sequence of Phospholipid hydroperoxide glutathione peroxidase GPX4 (Homo sapiens) (P36969 whole entry, looked up): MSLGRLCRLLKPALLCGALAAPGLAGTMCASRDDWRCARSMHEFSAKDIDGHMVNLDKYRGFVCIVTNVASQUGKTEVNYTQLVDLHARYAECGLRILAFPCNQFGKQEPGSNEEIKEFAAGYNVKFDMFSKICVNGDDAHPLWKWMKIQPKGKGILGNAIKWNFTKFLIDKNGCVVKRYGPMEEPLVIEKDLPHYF
# Method in brief: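 NADPH consumption, followed by fluorescence at 340/450 nm between 0 and 15 min, reports GPX4 activity via coupled glutathione reductase (100 nM). Enzyme 200 nM was pre-exposed to compound 30 min; 0.5 mM cumene hydroperoxide and 1 mM GSH served as substrates.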
# [10] = qHTS profiling for inhibitors of Plasmodium falciparum proliferation (AID 504749); note: nearly all actives have a fitted effect of over 60% in size; conditions: P. falciparum in erythrocytes, SYBR Green DNA, 72 h; at 28.7 µM (top of the series); parasite line B
# Method in brief: (§1)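 Infected RBCs, 0.3% parasitemia/2.5% Hct final; cpd 72 h, 37 C, 5% CO2; lysis buffer with saponin/triton/SYBR Green I, o/n RT dark; FI 485/535; norm. to artemisinin (0.29 uM) and DMSO.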
# 3D7 = assay: as above; conditions: P. falciparum in erythrocytes, SYBR Green DNA, 72 h; series mostly up to 28.7 µM
# Method in brief: as §1
# 7G8 = assay: as above; conditions: P. falciparum in erythrocytes, SYBR Green DNA, 72 h; series mostly up to 28.7 µM
# Method in brief: as §1
# AA1029 = assay: as above; conditions: P. falciparum in erythrocytes, SYBR Green DNA, 72 h; series mostly up to 28.7 µM
# Method in brief: as §1
# AS120 = assay: as above; conditions: P. falciparum in erythrocytes, SYBR Green DNA, 72 h; series mostly up to 28.7 µM
# Method in brief: as §1
# ATS189 = assay: as above; conditions: P. falciparum in erythrocytes, SYBR Green DNA, 72 h; series mostly up to 28.7 µM
# Method in brief: as §1
# ATS95 = assay: as above; conditions: P. falciparum in erythrocytes, SYBR Green DNA, 72 h; series mostly up to 28.7 µM
# Method in brief: as §1
# C2A = assay: as above; conditions: P. falciparum in erythrocytes, SYBR Green DNA, 72 h; series mostly up to 28.7 µM
# Method in brief: as §1
# CP185 = assay: as above; conditions: P. falciparum in erythrocytes, SYBR Green DNA, 72 h; series mostly up to 28.7 µM
# Method in brief: as §1
# CP191 = assay: as above; conditions: P. falciparum in erythrocytes, SYBR Green DNA, 72 h; series mostly up to 28.7 µM
# Method in brief: as §1
# CP192 = assay: as above; conditions: P. falciparum in erythrocytes, SYBR Green DNA, 72 h; series mostly up to 28.7 µM
# Method in brief: as §1
# CP194 = assay: as above; conditions: P. falciparum in erythrocytes, SYBR Green DNA, 72 h; series mostly up to 28.7 µM
# Method in brief: as §1
# CP201 = assay: as above; conditions: P. falciparum in erythrocytes, SYBR Green DNA, 72 h; series mostly up to 28.7 µM
# Method in brief: as §1
# CP203 = assay: as above; conditions: P. falciparum in erythrocytes, SYBR Green DNA, 72 h; series mostly up to 28.7 µM
# Method in brief: as §1
# CP211 = assay: as above; conditions: P. falciparum in erythrocytes, SYBR Green DNA, 72 h; series mostly up to 28.7 µM
# Method in brief: as §1
# CP215 = assay: as above; conditions: P. falciparum in erythrocytes, SYBR Green DNA, 72 h; series mostly up to 28.7 µM
# Method in brief: as §1
# CP237 = assay: as above; conditions: P. falciparum in erythrocytes, SYBR Green DNA, 72 h; series mostly up to 28.7 µM
# Method in brief: as §1
# CP238 = assay: as above; conditions: P. falciparum in erythrocytes, SYBR Green DNA, 72 h; series mostly up to 28.7 µM
# Method in brief: as §1
# CP247 = assay: as above; conditions: P. falciparum in erythrocytes, SYBR Green DNA, 72 h; series mostly up to 28.7 µM
# Method in brief: as §1
# CP250 = assay: as above; conditions: P. falciparum in erythrocytes, SYBR Green DNA, 72 h; series mostly up to 28.7 µM
# Method in brief: as §1
# CP252 = assay: as above; conditions: P. falciparum in erythrocytes, SYBR Green DNA, 72 h; series mostly up to 28.7 µM
# Method in brief: as §1
# CP256 = assay: as above; conditions: P. falciparum in erythrocytes, SYBR Green DNA, 72 h; series mostly up to 28.7 µM
# Method in brief: as §1
structure (smiles),measurement,setting,value
CCC(C)CCCCC(=O)NC(CCN)C(=O)NC(C(=O)NC(CCN)C(=O)NC1CCNC(=O)C(C(C)O)NC(=O)C(CCN)NC(=O)C(CCN)NC(=O)C(CC(C)C)NC(=O)C(Cc2ccccc2)NC(=O)C(CCN)NC1=O)C(C)O (stereo unspecified) ({Octanoyl(6-Me)}-[Dab]T[Dab][Dab][Dab]FL[Dab][Dab]T; lactam 4-C; configuration not given here),Potency,[1],inactive
same,Potency,[2],inactive
same,Potency,[3],inactive
same,Potency,[4],50.1 µM (active)
same,Potency,[5],inactive
same,Potency,[6],inactive
same,Potency,[7],inactive
same,Potency,[8],inactive
same,Potency,[9],inactive
same,"activity, negative = inhibition",[10],12%
same,Potency,3D7,inactive
same,Potency,7G8,inactive
same,Potency,AA1029,inactive
same,Potency,AS120,inactive
same,Potency,ATS189,inactive
same,Potency,ATS95,inactive
same,Potency,C2A,inactive
same,Potency,CP185,inactive
same,Potency,CP191,inactive
same,Potency,CP192,inactive
same,Potency,CP194,inactive
same,Potency,CP201,inactive
same,Potency,CP203,inactive
same,Potency,CP211,inactive
same,Potency,CP215,inactive
same,Potency,CP237,inactive
same,Potency,CP238,inactive
same,Potency,CP247,inactive
same,Potency,CP250,inactive
same,Potency,CP252,inactive
same,Potency,CP256,inactive
